Test results as given in the supplement of paper PMC4466140.

Key:
Assay in all cases: SPOT peptide array binding signal intensity (averaged, normalized) (arbitrary units (background-subtracted, floor 0; scale differs between SH3 domains)); higher = stronger binding of the SH3 domain to the peptide
AgAbp1 = target: AgAbp1
In short: (§1)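 E. coli BL21(DE3) was used to express GST-fused SH3 domains from four yeast species, which were then purified on glutathione Sepharose. These were incubated at 10 μg/ml in TBS-based blocking buffer overnight at 4°C on cellulose membranes carrying synthetic 15-mer peptides, in which cysteines were replaced by serines. Binding signal is the replicate average of normalized, background-subtracted spot intensity, in arbitrary units that differ between domains.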

AgBbc1 = target: AgBbc1
In short: as §1

AgBem1-D1 = target: AgBem1-D1
In short: as §1

AgBzz1-D1 = target: AgBzz1-D1
In short: as §1

AgBzz1-D2 = target: AgBzz1-D2
In short: as §1

AgCyk3 = target: AgCyk3
In short: as §1

AgFus1 = target: AgFus1
In short: as §1

AgHof1 = target: AgHof1
In short: as §1

AgHse1 = target: AgHse1
In short: as §1

AgLsb1 = target: AgLsb1
In short: as §1

AgLsb4 = target: AgLsb4
In short: as §1

AgMyo5 = target: AgMyo5
In short: as §1

AgNbp2 = target: AgNbp2
In short: as §1

AgRvs167 = target: AgRvs167
In short: as §1

AgSho1 = target: AgSho1
In short: as §1

AgSla1-D1-D2 = target: AgSla1-D1-D2
In short: as §1

AgSla1-D3 = target: AgSla1-D3
In short: as §1

CaAbp1-D1 = target: CaAbp1-D1
In short: as §1

CaAbp1-D2 = target: CaAbp1-D2
In short: as §1

CaBbc1 = target: CaBbc1
In short: as §1

CaBem1-D1 = target: CaBem1-D1
In short: as §1

CaBzz1-D1 = target: CaBzz1-D1
In short: as §1

CaBzz1-D2 = target: CaBzz1-D2
In short: as §1

CaCyk3 = target: CaCyk3
In short: as §1

CaFus1 = target: CaFus1
In short: as §1

CaHof1 = target: CaHof1
In short: as §1

CaHse1 = target: CaHse1
In short: as §1

CaLsb1 = target: CaLsb1
In short: as §1

CaLsb4 = target: CaLsb4
In short: as §1

CaMyo5 = target: CaMyo5
In short: as §1

CaNbp2 = target: CaNbp2
In short: as §1

CaRvs167 = target: CaRvs167
In short: as §1

CaRvs167-3 = target: CaRvs167-3
In short: as §1

CaSho1 = target: CaSho1
In short: as §1

CaSla1-D1-D2 = target: CaSla1-D1-D2
In short: as §1

CaSla1-D3 = target: CaSla1-D3
In short: as §1

ScAbp1 = target: ScAbp1
In short: as §1

ScBbc1 = target: ScBbc1
In short: as §1

ScBem1-D1 = target: ScBem1-D1
In short: as §1

ScBzz1-D1 = target: ScBzz1-D1
In short: as §1

ScBzz1-D2 = target: ScBzz1-D2
In short: as §1

ScCyk3 = target: ScCyk3
In short: as §1

ScFus1 = target: ScFus1
In short: as §1

ScHof1 = target: ScHof1
In short: as §1

ScHse1 = target: ScHse1
In short: as §1

ScLsb1 = target: ScLsb1
In short: as §1

ScLsb2 = target: ScLsb2
In short: as §1

ScLsb3 = target: ScLsb3
In short: as §1

ScLsb4 = target: ScLsb4
In short: as §1

ScMyo3 = target: ScMyo3
In short: as §1

ScMyo5 = target: ScMyo5
In short: as §1

ScNbp2 = target: ScNbp2
In short: as §1

ScPex13 = target: ScPex13
In short: as §1

ScRvs167 = target: ScRvs167
In short: as §1

ScSho1 = target: ScSho1
In short: as §1

ScSla1-D1-D2 = target: ScSla1-D1-D2
In short: as §1

ScSla1-D3 = target: ScSla1-D3
In short: as §1

SpAbp1-D1 = target: SpAbp1-D1
In short: as §1

SpBbc1 = target: SpBbc1
In short: as §1

SpBzz1-D1 = target: SpBzz1-D1
In short: as §1

SpBzz1-D2 = target: SpBzz1-D2
In short: as §1

SpCyk3 = target: SpCyk3
In short: as §1

SpHof1 = target: SpHof1
In short: as §1

SpHof1-2 = target: SpHof1-2
In short: as §1

SpHof1-3 = target: SpHof1-3
In short: as §1

SpHse1 = target: SpHse1
In short: as §1

SpLsb1 = target: SpLsb1
In short: as §1

SpLsb4 = target: SpLsb4
In short: as §1

SpMyo1 = target: SpMyo1
In short: as §1

SpNbp2 = target: SpNbp2
In short: as §1

SpPex13 = target: SpPex13
In short: as §1

SpRvs167 = target: SpRvs167
In short: as §1

SpSla1-D1-D2 = target: SpSla1-D1-D2
In short: as §1

SpSla1-D3 = target: SpSla1-D3
In short: as §1

Binder: LKQRFFLMFPKSIIW
- SPOT peptide array binding signal intensity (AgAbp1): 4
- SPOT peptide array binding signal intensity (AgBbc1): 6
- SPOT peptide array binding signal intensity (AgBem1-D1): 102
- SPOT peptide array binding signal intensity (AgBzz1-D1): 49.5
- SPOT peptide array binding signal intensity (AgBzz1-D2): 44
- SPOT peptide array binding signal intensity (AgCyk3): 1.5
- SPOT peptide array binding signal intensity (AgFus1): 742
- SPOT peptide array binding signal intensity (AgHof1): 81.5
- SPOT peptide array binding signal intensity (AgHse1): 1020
- SPOT peptide array binding signal intensity (AgLsb1): 0.5
- SPOT peptide array binding signal intensity (AgLsb4): 42.5
- SPOT peptide array binding signal intensity (AgMyo5): 0.5
- SPOT peptide array binding signal intensity (AgNbp2): 146
- SPOT peptide array binding signal intensity (AgRvs167): 3.67
- SPOT peptide array binding signal intensity (AgSho1): 102
- SPOT peptide array binding signal intensity (AgSla1-D1-D2): 141
- SPOT peptide array binding signal intensity (AgSla1-D3): 21
- SPOT peptide array binding signal intensity (CaAbp1-D1): 295
- SPOT peptide array binding signal intensity (CaAbp1-D2): 65.5
- SPOT peptide array binding signal intensity (CaBbc1): 17.8
- SPOT peptide array binding signal intensity (CaBem1-D1): 33.5
- SPOT peptide array binding signal intensity (CaBzz1-D1): 104
- SPOT peptide array binding signal intensity (CaBzz1-D2): 48.5
- SPOT peptide array binding signal intensity (CaCyk3): 5
- SPOT peptide array binding signal intensity (CaFus1): 4200
- SPOT peptide array binding signal intensity (CaHof1): 0.5
- SPOT peptide array binding signal intensity (CaHse1): 121
- SPOT peptide array binding signal intensity (CaLsb1): 1.5
- SPOT peptide array binding signal intensity (CaLsb4): 42
- SPOT peptide array binding signal intensity (CaMyo5): 35
- SPOT peptide array binding signal intensity (CaNbp2): 676
- SPOT peptide array binding signal intensity (CaRvs167): 89.2
- SPOT peptide array binding signal intensity (CaRvs167-3): 520
- SPOT peptide array binding signal intensity (CaSho1): 484
- SPOT peptide array binding signal intensity (CaSla1-D1-D2): 84.5
- SPOT peptide array binding signal intensity (CaSla1-D3): 257
- SPOT peptide array binding signal intensity (ScAbp1): 48
- SPOT peptide array binding signal intensity (ScBbc1): 4.5
- SPOT peptide array binding signal intensity (ScBem1-D1): 69
- SPOT peptide array binding signal intensity (ScBzz1-D1): 42
- SPOT peptide array binding signal intensity (ScBzz1-D2): 150
- SPOT peptide array binding signal intensity (ScCyk3): 124
- SPOT peptide array binding signal intensity (ScFus1): 819
- SPOT peptide array binding signal intensity (ScHof1): 1.5
- SPOT peptide array binding signal intensity (ScHse1): 1580
- SPOT peptide array binding signal intensity (ScLsb1): 1
- SPOT peptide array binding signal intensity (ScLsb2): ≤ 0
- SPOT peptide array binding signal intensity (ScLsb3): 33
- SPOT peptide array binding signal intensity (ScLsb4): 14.5
- SPOT peptide array binding signal intensity (ScMyo3): ≤ 0
- SPOT peptide array binding signal intensity (ScMyo5): 4
- SPOT peptide array binding signal intensity (ScNbp2): 252
- SPOT peptide array binding signal intensity (ScPex13): 15.5
- SPOT peptide array binding signal intensity (ScRvs167): 14.5
- SPOT peptide array binding signal intensity (ScSho1): 1060
- SPOT peptide array binding signal intensity (ScSla1-D1-D2): 91.5
- SPOT peptide array binding signal intensity (ScSla1-D3): 132
- SPOT peptide array binding signal intensity (SpAbp1-D1): 69
- SPOT peptide array binding signal intensity (SpBbc1): ≤ 0
- SPOT peptide array binding signal intensity (SpBzz1-D1): 103
- SPOT peptide array binding signal intensity (SpBzz1-D2): 0.5
- SPOT peptide array binding signal intensity (SpCyk3): 9
- SPOT peptide array binding signal intensity (SpHof1): 236
- SPOT peptide array binding signal intensity (SpHof1-2): 36.5
- SPOT peptide array binding signal intensity (SpHof1-3): 748
- SPOT peptide array binding signal intensity (SpHse1): 972
- SPOT peptide array binding signal intensity (SpLsb1): ≤ 0
- SPOT peptide array binding signal intensity (SpLsb4): 38.5
- SPOT peptide array binding signal intensity (SpMyo1): 3.5
- SPOT peptide array binding signal intensity (SpNbp2): 515
- SPOT peptide array binding signal intensity (SpPex13): 86
- SPOT peptide array binding signal intensity (SpRvs167): 14.3
- SPOT peptide array binding signal intensity (SpSla1-D1-D2): ≤ 0
- SPOT peptide array binding signal intensity (SpSla1-D3): 39
